Source: PubChem BioAssay (National Center for Advancing Translational Sciences (NCATS))
TDP1 cell CPT: growth inhibition of DT40 Tdp1-/-;hTDP1 cells with camptothecin (screen for TDP1 inhibitors) | chicken DT40 Tdp1-/-;hTDP1 cells + 20 nM CPT, ATP luminescence, 48 h | Potency, µM (titrated, usually from 46.2 µM), for the others: at the highest dose activity change, negative = growth inhibition, hits mostly inhibitors | 420,000 compounds, 12% hits; note: potency is the fitted concentration of half-maximal effect; % is set by controls: 0 for no effect and ±100 for the full control effect; nearly all actives have a fitted effect of over 55% in size
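Chicken DT40 Tdp1-/- cells complemented with human TDP1, 400 cells/well, exposed to compounds plus 20 nM camptothecin for at least 48 h at 37 C; viability read as ATP content by CellTiter-Glo luminescence.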
TGFb inhibitor: TGF-b pathway inhibition; HepG2 CAGA-GFP TGF-b/SMAD3 reporter, GFP fluorescence, 18 h; TGF-beta stimulated, 500 pg/mL final; Potency, µM (titrated, usually from 46.1 µM), without a hit: at the highest dose activity, negative = inhibition, actives largely listed as inhibitors; 410,000 compounds, 1.2% hits; AID 588855; note: potency is the fitted concentration of half-maximal effect; % is set by controls: 0 for no effect and ±100 for the full control effect; nearly all actives have a fitted effect of over 65% in size
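First, reporter cells (HEPG2 CAGA-GFP) rested 2 h at 37 degrees C. Next, compounds were pinned in and TGF-beta added to 500 pg/mL final. After 18 h, GFP was imaged per cell and summed per well.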
TDP1 block: TDP1 (human) enzyme inhibition; AID 485290; 350,000 compounds, 0.28% hits; recombinant TDP1, AlphaScreen DNA substrate cleavage; Potency, µM (top dose mostly 130 µM), without a hit: at the highest dose activity change, negative = inhibition, hits mostly inhibitors; note: potency is the fitted concentration of half-maximal effect; % is set by controls: 0 for no effect and ±100 for the full control effect; nearly all actives have a fitted effect of over 40% in size
Target sequence (Q9NUW8 whole entry, looked up): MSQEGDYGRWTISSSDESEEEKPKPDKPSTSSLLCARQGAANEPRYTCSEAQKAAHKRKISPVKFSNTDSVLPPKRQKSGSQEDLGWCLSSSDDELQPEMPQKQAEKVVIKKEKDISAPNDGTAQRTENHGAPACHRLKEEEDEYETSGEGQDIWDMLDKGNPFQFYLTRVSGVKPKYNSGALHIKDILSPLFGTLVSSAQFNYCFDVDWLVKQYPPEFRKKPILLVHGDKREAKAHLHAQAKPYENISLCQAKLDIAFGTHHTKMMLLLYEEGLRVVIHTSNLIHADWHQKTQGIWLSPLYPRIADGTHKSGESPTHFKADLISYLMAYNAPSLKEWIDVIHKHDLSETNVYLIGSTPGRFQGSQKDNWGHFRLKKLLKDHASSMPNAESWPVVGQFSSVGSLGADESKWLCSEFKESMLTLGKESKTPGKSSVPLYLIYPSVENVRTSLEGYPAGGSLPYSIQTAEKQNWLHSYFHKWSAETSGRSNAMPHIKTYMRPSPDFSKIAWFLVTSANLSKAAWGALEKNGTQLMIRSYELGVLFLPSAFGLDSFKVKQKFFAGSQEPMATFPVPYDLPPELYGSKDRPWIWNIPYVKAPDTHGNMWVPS
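E. coli-derived human Tdp1, 1 nM final. Cpd preinc 15 min RT; substrate 15 nM final, 5 min RT; AS bead mix 10 ug/ml final, 10 min RT. Signal loss = tyrosine-FITC cleavage. No-enzyme wells = max signal.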
IL1B secr inh: inflammasome signaling inhibition, IL-1 beta readout; THP-1 LPS/ATP IL-1B secretion, AlphaLISA, 16 h; active compounds read low; 360,000 compounds, 4.7% hits; AID 743279; activity change, % at 57.5 µM; in the data active = activity change below about -50%; inconclusive = mostly about -30% to -49%; note: % is set by controls: 0 for no effect and ±100 for the full control effect
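THP-1 cells pretreated 1 hr with compounds (up to 57.5 uM final), then stimulated with LPS (250 ng/mL final) plus ATP (1.25 mM final); secreted IL-1B measured by AlphaLISA after 16 hr, decreased signal indicating inhibition.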
TDP1 cell noCPT: qHTS for Inhibitors of human tyrosyl-DNA phosphodiesterase 1 (TDP1): qHTS in cells in absence of CPT; DT40 Tdp1-/- hTDP1 cells, no CPT, ATP luminescence, 48 h; Potency, µM (series often up to 46.2 µM), for the others: at the top dose activity change, negative = growth inhibition, usual class: inhibitors; 420,000 compounds, 15% hits; AID 686978, 2013; note: potency is the fitted concentration of half-maximal effect; % is set by controls: 0 for no effect and ±100 for the full control effect; nearly all actives have a fitted effect of over 55% in size
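Chicken DT40 Tdp1-/- cells stably complemented with human TDP1 were seeded at 400 cells/well with DMSO in place of 20 nM camptothecin. After compound pinning, cells grew at least 48 hr at 37 °C; viability read by CellTiter-Glo luminescence.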
HepG2 tox: HepG2 cytotoxicity, counter-screen for TGF-b inhibitors. Potency, µM (doses to about 46.1 µM), without a hit: at the top dose activity change, negative = cytotoxicity, most hits filed as cytotoxic. 410,000 compounds, 0.76% hits. HepG2 CAGA-GFP viability, ATP luminescence, 18 h; note: potency is the fitted concentration of half-maximal effect
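HepG2 CAGA-GFP cells (1000/well, DMEM with 1% FBS) received compound, then TGF-beta at 500 pg/mL final, and were incubated 18 hours at 37 degrees C. Viability was read by CellTiter-Glo luminescence. Media-only wells were set as complete cell-killing and DMSO as no toxicity.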
* hit, by the source's call; i = inactive; ? = inconclusive; . = no result given; [ ] = another dose, or the depositor's remark. The list is not random: actives were taken first. Their share in the collection is about 19%. Unless noted, calls come from the whole dose curve; as a rule, active = well fitted curve in the direction sought with a large enough effect; inconclusive = small, poorly fitted or top-dose-only effect, or another doubt; inactive = no such curve, though single readings can be large; an effect the other way counts as inactive or inconclusive.

SMILES	TDP1 cell CPT	TGFb inhibitor	TDP1 block	IL1B secr inh	TDP1 cell noCPT	HepG2 tox
CCS(=O)(=O)Nc1ccc(-c2nnc(SCC(=O)OC)o2)cc1	-5.2%	10.9%	-1.0%	-85.5*	-46.8%	5.0%
O=C(O)CCc1cccc2ccccc12	0.2%	2.6%	.	.	-17.3%	-2.7%
CCOC(=O)c1c(C)[nH]c(C(=O)CN2C(=O)NC(C)(C)C2=O)c1C	3.8%	2.7%	6.8%	-9.4	-1.5%	9.4%
COC(=O)C1=C(C(=O)OC)[C@@H]2N(Cc3ccccc3)c3ccccc3[C@@]23C[C@@H](C(=O)OC)N(S(=O)(=O)c2ccc(C#N)cc2)C3=N1	.	.	11.4%[21 µM]	.	.	.
ClCc1csc(-c2ccc(Cl)cc2)n1	13µM*	7.4%	-5.3%	?	14.6µM*	1.9%
CCc1nn(CC(=O)N2CCN(c3cccc(C)c3C)CC2)c(=O)c2cc3sccc3n12	-6.1%	?	4.9%	.	-3.3%	-8.3%
CC(=O)c1c(O)c(C)c(O)c2c1OC1=CC(=O)/C(=C(/C)N)C(=O)C12C (configuration not stated)	14.6µM*	2.1%	.	0.9	8.2µM*	-27.8%
O=C(COC(=O)c1cccnc1Cl)Nc1ccc2c(c1)OCCO2	-12.8%	10.1%	-1.2%	2.7	-9.4%	2.0%
Cc1cc(C(C)(C)C)ccc1OCC(=O)N/N=C\c1c(C)n(C)n(-c2ccccc2)c1=O	-18.0%	0.6%	.	7.7	-16.1%	15.6%
Cc1ccc2nc(-c3ccc(NC(=O)c4ccccc4S(C)(=O)=O)cc3)sc2c1	?	0.0%	2.8%	.	8.2µM*	-41.2%
O=C(Cn1nc(-c2ccc(Cl)cc2)c2ccccc2c1=O)Nc1cccc(C(F)(F)F)c1	?	11.2µM*	.	.	?	-31.1%
CCN(CC)S(=O)(=O)c1ccc2oc(C(=O)NCc3ccc(F)cc3)c(C)c2c1	13µM*	5.7%	0.0%	?	13µM*	-22.8%
CCN(CC)CCCN(C(=O)c1ccc(F)cc1)c1nc(-c2ccc(OC)cc2)cs1	13µM*	?	.	-93.4*	10.3µM*	-38.0%
CN(c1ccccc1)S(=O)(=O)c1cccc(C(=O)NCC(=O)Nc2ccc(F)c(F)c2F)c1	?	?	-9.5%	-22.3	16.4µM*	-20.7%
CCCS(=O)(=O)c1nnnn1-c1cccc(OC)c1	3.66µM*	?	7.2%	-67.0*	5.17µM*	17.8µM*
CN(Cc1cn(C)nc1-c1ccc(Oc2ccccc2)cc1)Cc1cnc2ccccn12	?	?	3.6%	-5.5	20.6µM*	-64.6%
COc1ccc2c(c1OC)C(=O)OC2Nc1nc(-c2ccc([N+](=O)[O-])cc2)cs1 (configuration not stated)	4.4%	-7.9%	1.3%	-7.9	?	-42.7%
Cc1cc([N+](=O)[O-])ccc1NCc1cccc2ccccc12	?	-23.7%	.	-65.6*	15.8µM*	-9.9%
CCCc1cc(=O)oc2c3c(cc(OCC(=O)NCc4ccccn4)c12)OC(C)(C)CC3	23.1µM*	-2.4%	.	?	?	-16.9%
CCOC(=O)c1ccc(NC(=O)c2c(NCc3cc(OC)ccc3OC)sc3c2CCC3)cc1	16.4µM*	-25.4%	3.8%	.	?	-30.5%
CCc1ccc(-n2nc(CO)c(C(=O)NCCCCc3ccccc3)n2)cc1	7.1%	?	-2.3%	.	-17.9%	-19.9%
CCc1cccc(NC(=O)Cn2c(=O)n(CCCCCC(=O)NCc3ccc(F)cc3)c(=O)c3sccc32)c1	?	-14.5%	1.8%	.	?	-19.1%
Cc1c(C(=O)NCc2ccc3c(c2)OCO3)sc2nc(-c3ccc(F)cc3)cn12	?	-0.9%	2.1%	-16.9	16.4µM*	-3.4%
CC(=O)c1cccc(-n2nnnc2SCC(=O)Nc2ccccc2N2CCCCC2)c1	?	?	-2.4%	-17.1	23.1µM*	-21.0%
COc1ccc(NC(=O)CSC2=Nc3ccccc3C3=NC(CC(=O)NCc4ccc(F)cc4)C(=O)N23)cc1 (configuration not stated)	-6.7%	4.1%	-2.5%	.	-15.1%	-2.2%
SMILES	TDP1 cell CPT	TGFb inhibitor	TDP1 block	IL1B secr inh	TDP1 cell noCPT	HepG2 tox
CC1Cc2ccccc2N1S(=O)(=O)c1cccc(C(=O)c2nccn2C)c1 (configuration not stated)	-17.7%	?	4.7%	13.1	-29.4%	-27.6%
CC(C)(C)OC(=O)NCCCC[C@H](NC(=O)c1nc[nH]c1C(=O)NC(c1ccccc1)c1ccccc1)C(=O)OC(C)(C)C	14.6µM*	?	9.0%	-6.8	?	-17.0%
CCOC(=O)c1ccc(NC(=O)Nc2ccc(OC)c(OC)c2)cc1	?	16.3%	5.6%	39.1	?	-7.4%
Cn1c(-c2cc(Cl)ccc2O)nc2c1c(=O)[nH]c(=O)n2Cc1ccccc1	18.4µM*	4.9%	3.5%	59.9	13µM*	-9.8%
COc1ccc(Nc2cc(C(=O)NCCCN(C)C3CCCCC3)c3ccccc3n2)c(OC)c1	?	?	9.3%	.	?	-75.3%
COc1cc2c(cc1O)-c1ccccc1CN(C)C2	19.2%[9.04 µM]	.	4.4%	.	2.7%[9.04 µM]	.
Cc1ccc2[nH]c(=O)c(CN(Cc3ccco3)Cc3nnnn3Cc3ccco3)cc2c1	?	2.1%	0.4%	.	?	-6.2%
COc1cc(C=O)ccc1OCCCOc1ccc([N+](=O)[O-])cc1	?	-24.3%	5.3%	12.1	?	-16.2%
Cc1ccccc1-c1nc(-c2ccc(NC(=O)c3ccc(Br)o3)cc2)no1	15.8µM*	-0.4%	7.8%	5.6	?	-25.7%
COc1ccc(CN(Cc2ccccc2)C(=O)c2ccco2)cc1COc1ccc(NC(C)=O)cc1	?	.	4.0%	.	?	.
